This is an account of results in PubChem BioAssay AID720579 (National Center for Advancing Translational Sciences (NCATS), 2013).

Among all 310,000 compounds or so, about 1,900 (0.61%) were called active. Inconclusive results (about 8%) are left out. The entries come from a sample that favours actives as a whole. Unmarked numbers belong to inactive results. Calls follow the shape of the full dose curve; tested in A549 cells.
% is scaled to controls: 0 for no effect and ±100 for the full control effect; potency is read from the fitted curve at half-maximal effect.

A short description of the assay: qHTS for Stage-Specific Inhibitors of Vaccinia Orthopoxvirus: mCherry Reporter Primary qHTS. Also: nearly all actives have a fitted effect of over 35% in size. As to conditions: Vaccinia virus mCherry reporter infection, fluorescence; series mostly up to 36.5 µM; activity change, negative = inhibition: at the top concentration.
In the case of `CCCc1c(-c2ccccc2F)ncn1Cc1ccccc1OC`, the compound was classed as inactive.
With `COc1ccc(C(=O)Oc2cc(/C=N/NS(=O)(=O)c3ccc(C)cc3)ccc2OC)cc1`, the “activity change, negative = inhibition” value was -0.0272%.
As for `Cc1[nH]c(=O)c(C(=O)/C=C/c2ccccc2)c2c1CCCC2`, the Potency is 3.16 µM (active).
For the compound `O=C(Nc1ccc(Cl)cn1)c1ccccc1-c1ccccc1`, the “activity change, negative = inhibition” value is -7.03%.
Turning to `CCc1cccc(NC(=O)c2cc(-c3ccccc3)n[nH]2)c1`, the compound was classed as inactive.
As to `O=C(CSc1cccc2cccnc12)N/N=C/c1cccnc1`, the Potency is 11.2 µM (active).
Regarding `COc1ccc(/C=C/c2ccccn2)cc1OC`, the “activity change, negative = inhibition” value is 21.9%.
`CCOc1ccc(C(NC(=O)c2cc(OC)c(OC)c(OC)c2)c2cc(Cl)c3cccnc3c2O)cc1` (centres undefined): the Potency is 10 µM (active).
Turning to `CCOc1cc(/C=C2\SC(N3CCCC(C)C3)=NC2=O)ccc1O` (centres undefined), the Potency is 11.2 µM (active).
In the case of `Cc1ccc(-n2c(SCC(=O)N3c4ccccc4Sc4ccccc43)nnc2-c2ccncc2)cc1`, the “activity change, negative = inhibition” value is -4.9%.
Consider `COc1ccc(CC2c3cc(OC)c(OC)cc3CC[N+]2(C)CCC(=O)OCCCCCOC(=O)CC[N+]2(C)CCc3cc(OC)c(OC)cc3C2Cc2ccc(OC)c(OC)c2)cc1OC` (centres undefined), for which the Potency is 15.8 µM (active).
On to `CC=CCn1c(SCCCc2ccccc2)nc2c1c(=O)[nH]c(=O)n2C`, for which the “activity change, negative = inhibition” value was 3.79%.
Consider `CN1CCN(c2ccc(NC(=O)c3ccccc3)cc2)CC1`, for which the “activity change, negative = inhibition” value is -13.3%.
As to `Cc1cc(Cl)ccc1-c1nc(NCCN(C)C)nc2ccsc12`, the “activity change, negative = inhibition” value is 11.6%.
For the compound `Fc1cccc(Cc2c(-c3ccc(Cl)cc3)nc3ccc(Cl)cn23)c1`, the “activity change, negative = inhibition” value is 1.23%.
Same read-out and setting: in the case of `CC(C)C[C@H]1CNC(=S)N1C[C@H]1CCCN1C[C@H](Cc1ccc(O)cc1)N1C[C@H](Cc2ccc(O)cc2)N(CC2CCCCC2)C1=S` it was -18.3%; in that of `COCC1CCCCN1C(=O)c1cc(COc2ccc(C)c(C)c2)on1` (centres undefined), -3.71%.
On the same count and under the same terms, in the case of `O=C(N/N=C/c1ccc2c(c1)OCO2)c1ccc(Cn2cc([N+](=O)[O-])cn2)o1` it was -29.5%.
Regarding `COC(=O)Cc1ccc(OC2(C)CCN(Cc3ccc4c(c3)OCCO4)C2)cc1` (centres undefined), the “activity change, negative = inhibition” value was -9.78%.
In the case of `CC(C)(C)Nc1nc(-c2ccccn2)nc2ccccc12`, the compound was classed as inactive.
On to `COc1cc2nc(N3CCCN(C)CC3)nc(NC(C)C)c2cc1OC`, for which the “activity change, negative = inhibition” value was -17.2%.
For `O=C(COc1cc(Cl)c(Cl)cc1Cl)NCCc1ccccn1`, the compound was classed as inactive.
As to `O=C(OCc1ccccc1)N1CCC2CC1c1cc(N3CCN(S(=O)(=O)c4cc(Cl)cc(Cl)c4)CC3)ccc12` (centres undefined), the call was inactive.
As to `COc1ccc(CS(=O)/C(Cl)=C(/Cl)C(=O)Nc2ccc(OC)nc2)cc1` (centres undefined), the Potency was 3.98 µM (active).
As for `O=C(NC(c1ccc(Cl)cc1)c1cnccn1)C1CCN(Cc2ccc(Cl)cc2)CC1` (centres undefined), the “activity change, negative = inhibition” value was -18.8%.
Still for that read-out and setting: with `COc1c(Cl)cc(Cl)cc1C(=O)Nc1cccc2cccnc12` the figure was -4.07%.
Still for that read-out and setting: with `CC1(C(=O)NCC2CCOCC2)Cc2c(-c3cccc(C(N)=O)c3)ccnc2O1` (centres undefined) the figure was 5.59%.
Turning to `CCN(CC)c1ccc(/C=C/c2c(C)cnc3ccc(C)cc23)cc1`, the result was inactive.
On the same count and under the same terms, with `COC(=O)c1cc(-c2cccs2)nc2ccccc12` the entry was “inactive”.
Regarding `OC(c1ccccc1)c1nc(-c2cnc3ccccc3c2)cs1` (centres undefined), the outcome was inactive.
Still for that read-out and setting: with `Cc1ccccc1NC(=O)Cc1nc(COC(=O)CNC(=O)c2ccc(Cl)cc2Cl)cs1` the entry was “inactive”.
As to `COc1ccc(-c2ccc(C(=O)NC(C)C)c3occc23)c(C)c1`, the “activity change, negative = inhibition” value is 16.1%.
Take `O=C(OCC#CCSc1nnc(-c2ccncc2)o1)c1sc2ccccc2c1Cl`: the compound was classed as inactive.
With `COc1ccc(OCC(O)CNCCNc2nccc(C(F)(F)F)n2)cc1` (centres undefined), the result was inactive.
As to `CC(=O)c1cccc(-c2cnc3c(NC=O)cc(-c4cccc(C(=O)N(C)C)c4)cn23)c1`, the “activity change, negative = inhibition” value is -29.9%.
For the compound `COc1ccc(Cc2nnc(N/N=C/c3ccccc3O)[nH]c2=O)cc1OC`, the Potency was 1.26 µM (active).
As for `c1ccc(-c2nccc(-c3ccc(-n4cnc5ccccc54)cc3)n2)nc1`, the Potency is 11.2 µM (active).
For the compound `CC1=C(C(=O)Nc2ccccc2)S(=O)(=O)CCO1`, the Potency is 0.891 µM (active).
Regarding `CN(O)C(=S)c1ccccc1`, the Potency was 14.1 µM (active).
As to `CCOC(=O)[C@]12CCCC=C1N(CCC1=CCCCC1)C(=O)[C@H](CC(=O)N1CCCCC1)C2`, the “activity change, negative = inhibition” value was -13.6%.
Still for that read-out and setting: with `C#CCNc1ccc(C(=O)OCC)cc1` the figure was -9.77%; with `CC(=O)c1cccc(-c2cnc3c(NC=O)cc(-c4ccc(N(C)C)cc4)cn23)c1`, -17.7%; with `Cc1ccc(C)c(S(=O)(=O)n2nc(C)c(S(=O)(=O)N3CCC(C)CC3)c2C)c1`, 7.85%.
On to `COCOc1cccc(CN2CCC(C)(Oc3ccc(SC)cc3)C2)c1` (centres undefined), for which the compound was called inactive.
`CCCCSc1nc2ccccc2[nH]1`: the “activity change, negative = inhibition” value is -6.23%.
Take `C/C(=N\NC(=O)c1ccccc1C)c1ccc(N2CCOCC2)cc1`: the “activity change, negative = inhibition” value was -16%.
On the same count and under the same terms, with `CCCNC(=O)C1(C)CCN1C(=O)Cc1ccc(-c2ccccc2)cc1` (centres undefined) the figure was -12%.
As to `CN(C)S(=O)(=O)c1cccc(NC(=O)COC(=O)/C=C/c2cccs2)c1`, the “activity change, negative = inhibition” value was -12.8%.
Same read-out and setting: in the case of `CCOC(=O)C1CCCN(C(=O)c2cc(-c3cccs3)oc2C)CC1` (centres undefined) it was 49%; in that of `CN(C)c1ccc(C=Nc2ccc(/C=C/c3ccnc4ccccc34)cc2)cc1`, 25.4%.
The same measure, in the same setting: in the case of `FC(F)(F)c1cccc(N/N=C/c2ccccc2)c1` it was -17.6%.
For the compound `O=C(Cc1c(F)cccc1Cl)Nc1ncc([N+](=O)[O-])s1`, the “activity change, negative = inhibition” value was -7.45%.
`O=C(CO/N=C/c1ccccc1O)NNC(=O)c1ccccc1Cl`: the compound was called inactive.
As to `O=C(CCCN1C(=O)C(c2ccccc2)Oc2cccnc21)Nc1ccccc1Br` (centres undefined), the compound was called inactive.
With `CCn1c(=O)c(=O)[nH]c2c(=O)oc3ccc(S(=O)(=O)Nc4ccc(OC)cc4)cc3c21`, the “activity change, negative = inhibition” value was -4.06%.
With `OCCN1CCN(c2ncnc3c2ncn3[C@H]2CN(Cc3ccco3)C[C@@H](CO)O2)CC1`, the “activity change, negative = inhibition” value was 14.1%.
The same measure, in the same setting: with `CC1(C(=O)Nc2cccnc2)Cc2c(-c3ccccc3)ccnc2O1` (centres undefined) the figure was 3.66%.
On the same count and under the same terms, with `COc1ccc(NC(=O)c2cnc(NS(=O)(=O)c3ccccc3)nc2)cc1` the figure was -2.69%.
Consider `Cc1cc(Br)cn2c(Cc3ccsc3)c(-c3ccc(C#N)cc3)nc12`, for which the “activity change, negative = inhibition” value was 17.8%.
The same measure, in the same setting: in the case of `CN(C)C1=C2C=CC=CC2/C(=C2/C=Cc3ccccc32)C=C1` (centres undefined) it was -12.9%; in that of `O=C(c1ccc(C(F)(F)F)cc1)N1CCC(=O)N([C@H](COCc2ccccc2)Cc2ccccc2)CC1`, 3.14%.
Still for that read-out and setting: with `Brc1cccc[n+]1Cc1cccc(C[n+]2ccccc2Br)c1` the figure was 31.5%.
Turning to `CC(=O)N1CCc2c(sc(NC(=O)CCS(=O)(=O)c3ccccc3)c2C#N)C1`, the Potency is 12.6 µM (active).
Turning to `CN(Cc1ccccc1)C(=O)c1ccc(COc2ccccc2)cc1`, the compound was called inactive.
